Data reported in the supplement of paper PMC11732987, “Enantioselective OTUD7B fragment discovery through chemoproteomics screening and high-throughput optimisation” (Communications Chemistry, 2025).

Tests used:
Experiment in all cases: log2 ratio of Biotin-Ahx-Ub-VS probe labelling (fragment/DMSO); higher = less target engagement (more negative = stronger competition), active = hit call of the paper (q ≤ 0.05, log2 ratio ≤ -1)
Conditions in all cases: compound concentration: 200 uM; treatment time: 3 h
[1] = target: USP34 (UniProt Q70CQ2)
Summary of the method: (§1)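 The table lists average log2 ratios of fragment over vehicle, from an unpaired t-test on global-median-normalised Spectronaut label-free quantities. Proteins with ≥2 unique peptides were used. Samples were HEK293T lysate (495 µg) treated in triplicate with fragment at 200 µM or vehicle for 3 h, then with Biotin-Ahx-Ub-VS (0.5 µM final) for 1 h, with labelled DUBs NeutrAvidin-enriched and run by diaPASEF LC-MS/MS.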

[2] = target: T1, USP36 (UniProt Q9P275)
T1 sequence (whole entry): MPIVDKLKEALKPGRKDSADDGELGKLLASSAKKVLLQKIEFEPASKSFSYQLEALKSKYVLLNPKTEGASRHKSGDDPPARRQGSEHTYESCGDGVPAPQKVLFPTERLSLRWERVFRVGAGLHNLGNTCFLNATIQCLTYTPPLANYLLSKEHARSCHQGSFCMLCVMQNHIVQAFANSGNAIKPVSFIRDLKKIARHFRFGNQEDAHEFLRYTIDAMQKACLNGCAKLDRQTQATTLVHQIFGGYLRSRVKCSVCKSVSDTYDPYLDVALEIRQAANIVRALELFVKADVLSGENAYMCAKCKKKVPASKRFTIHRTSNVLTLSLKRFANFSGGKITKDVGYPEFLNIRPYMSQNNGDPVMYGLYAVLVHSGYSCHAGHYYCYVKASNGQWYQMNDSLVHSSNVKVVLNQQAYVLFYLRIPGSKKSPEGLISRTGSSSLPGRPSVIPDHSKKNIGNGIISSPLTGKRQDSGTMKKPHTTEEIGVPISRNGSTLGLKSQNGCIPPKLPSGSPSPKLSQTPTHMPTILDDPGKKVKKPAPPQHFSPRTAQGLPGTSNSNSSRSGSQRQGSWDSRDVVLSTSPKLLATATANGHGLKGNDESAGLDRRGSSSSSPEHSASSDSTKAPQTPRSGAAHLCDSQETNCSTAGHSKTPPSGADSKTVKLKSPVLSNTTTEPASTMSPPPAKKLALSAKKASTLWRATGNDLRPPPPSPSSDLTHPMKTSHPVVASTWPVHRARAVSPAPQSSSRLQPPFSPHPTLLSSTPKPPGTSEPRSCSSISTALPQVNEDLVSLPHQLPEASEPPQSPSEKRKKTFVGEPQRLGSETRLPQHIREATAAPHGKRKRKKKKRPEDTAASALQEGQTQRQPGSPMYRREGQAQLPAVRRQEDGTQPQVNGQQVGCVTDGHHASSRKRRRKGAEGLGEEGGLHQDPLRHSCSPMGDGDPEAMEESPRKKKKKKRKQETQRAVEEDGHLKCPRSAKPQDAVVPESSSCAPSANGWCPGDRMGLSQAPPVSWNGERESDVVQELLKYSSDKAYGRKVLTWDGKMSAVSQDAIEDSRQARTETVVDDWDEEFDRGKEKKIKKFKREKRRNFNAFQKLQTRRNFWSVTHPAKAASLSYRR
Summary of the method: as §1

[3] = target: T2, USP38 (UniProt Q8NB14)
T2 sequence (whole entry): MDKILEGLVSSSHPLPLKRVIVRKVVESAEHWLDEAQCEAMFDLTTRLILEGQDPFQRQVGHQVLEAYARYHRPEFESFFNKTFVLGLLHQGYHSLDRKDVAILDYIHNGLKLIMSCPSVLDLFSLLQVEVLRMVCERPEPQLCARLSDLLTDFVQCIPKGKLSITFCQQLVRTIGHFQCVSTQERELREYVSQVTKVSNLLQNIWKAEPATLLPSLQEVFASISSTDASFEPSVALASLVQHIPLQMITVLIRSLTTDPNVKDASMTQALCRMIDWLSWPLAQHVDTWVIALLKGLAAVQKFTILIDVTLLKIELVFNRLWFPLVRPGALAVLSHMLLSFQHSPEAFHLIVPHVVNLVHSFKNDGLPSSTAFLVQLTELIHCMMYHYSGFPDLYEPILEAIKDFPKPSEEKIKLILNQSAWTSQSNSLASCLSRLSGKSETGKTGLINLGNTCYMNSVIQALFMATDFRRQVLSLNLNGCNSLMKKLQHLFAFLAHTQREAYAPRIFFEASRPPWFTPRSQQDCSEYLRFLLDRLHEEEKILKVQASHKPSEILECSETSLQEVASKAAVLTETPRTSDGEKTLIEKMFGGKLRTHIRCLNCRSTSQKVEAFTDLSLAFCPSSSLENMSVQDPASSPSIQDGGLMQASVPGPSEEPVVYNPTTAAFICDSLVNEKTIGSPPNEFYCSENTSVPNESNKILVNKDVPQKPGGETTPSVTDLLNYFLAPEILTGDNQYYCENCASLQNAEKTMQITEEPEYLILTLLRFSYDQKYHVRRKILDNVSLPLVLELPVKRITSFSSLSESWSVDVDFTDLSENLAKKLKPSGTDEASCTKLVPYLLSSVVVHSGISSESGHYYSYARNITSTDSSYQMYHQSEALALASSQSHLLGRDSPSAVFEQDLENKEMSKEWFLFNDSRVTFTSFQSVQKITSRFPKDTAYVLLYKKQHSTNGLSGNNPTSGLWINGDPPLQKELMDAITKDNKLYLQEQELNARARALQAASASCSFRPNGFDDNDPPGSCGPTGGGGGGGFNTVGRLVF
Summary of the method: as §1

[4] = target: T3, USP39 (UniProt Q53GS9)
T3 sequence (whole entry): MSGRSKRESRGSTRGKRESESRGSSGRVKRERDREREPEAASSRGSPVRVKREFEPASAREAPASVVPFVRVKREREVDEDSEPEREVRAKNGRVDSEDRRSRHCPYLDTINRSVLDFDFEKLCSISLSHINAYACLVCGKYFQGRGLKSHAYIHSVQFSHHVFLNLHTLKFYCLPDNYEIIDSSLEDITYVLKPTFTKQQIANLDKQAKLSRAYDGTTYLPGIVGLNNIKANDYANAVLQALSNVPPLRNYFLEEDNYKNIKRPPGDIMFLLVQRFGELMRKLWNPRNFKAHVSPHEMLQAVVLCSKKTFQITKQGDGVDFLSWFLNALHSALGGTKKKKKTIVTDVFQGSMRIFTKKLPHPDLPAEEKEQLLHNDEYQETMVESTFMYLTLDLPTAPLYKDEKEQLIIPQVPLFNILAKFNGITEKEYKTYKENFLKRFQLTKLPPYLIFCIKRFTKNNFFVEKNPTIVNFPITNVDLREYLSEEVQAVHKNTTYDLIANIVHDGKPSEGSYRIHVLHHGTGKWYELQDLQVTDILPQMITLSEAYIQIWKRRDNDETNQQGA
Summary of the method: as §1

[5] = target: T4, USP4 (UniProt Q13107)
T4 sequence (whole entry): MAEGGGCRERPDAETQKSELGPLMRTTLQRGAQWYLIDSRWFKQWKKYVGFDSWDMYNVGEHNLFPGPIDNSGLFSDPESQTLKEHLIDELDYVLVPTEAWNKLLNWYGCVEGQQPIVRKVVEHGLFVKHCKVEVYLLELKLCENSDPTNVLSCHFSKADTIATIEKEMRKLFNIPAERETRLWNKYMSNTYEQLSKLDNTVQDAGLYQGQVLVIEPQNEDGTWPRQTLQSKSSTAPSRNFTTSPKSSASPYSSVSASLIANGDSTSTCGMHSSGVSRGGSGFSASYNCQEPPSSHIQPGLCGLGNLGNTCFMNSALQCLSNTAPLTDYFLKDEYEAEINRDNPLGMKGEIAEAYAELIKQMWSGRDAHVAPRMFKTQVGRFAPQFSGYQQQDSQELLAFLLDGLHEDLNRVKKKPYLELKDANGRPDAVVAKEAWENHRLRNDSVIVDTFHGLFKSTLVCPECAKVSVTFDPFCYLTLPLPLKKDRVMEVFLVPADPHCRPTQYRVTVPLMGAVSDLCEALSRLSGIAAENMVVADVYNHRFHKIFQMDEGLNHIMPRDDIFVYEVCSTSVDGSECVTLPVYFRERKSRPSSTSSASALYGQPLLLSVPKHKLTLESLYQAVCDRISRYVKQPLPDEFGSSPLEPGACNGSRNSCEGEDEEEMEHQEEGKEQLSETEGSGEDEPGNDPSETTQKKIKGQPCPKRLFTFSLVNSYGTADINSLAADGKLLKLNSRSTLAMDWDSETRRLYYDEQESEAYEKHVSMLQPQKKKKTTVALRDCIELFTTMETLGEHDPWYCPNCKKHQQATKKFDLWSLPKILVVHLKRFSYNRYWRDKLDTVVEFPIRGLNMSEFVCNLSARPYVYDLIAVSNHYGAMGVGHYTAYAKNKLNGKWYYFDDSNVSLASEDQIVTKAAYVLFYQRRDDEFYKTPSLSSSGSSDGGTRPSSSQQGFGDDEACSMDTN
Summary of the method: as §1

Measured: log2 ratio of Biotin-Ahx-Ub-VS probe labelling

Chain of USP34 (Q70CQ2 whole entry, the tested form may be a part): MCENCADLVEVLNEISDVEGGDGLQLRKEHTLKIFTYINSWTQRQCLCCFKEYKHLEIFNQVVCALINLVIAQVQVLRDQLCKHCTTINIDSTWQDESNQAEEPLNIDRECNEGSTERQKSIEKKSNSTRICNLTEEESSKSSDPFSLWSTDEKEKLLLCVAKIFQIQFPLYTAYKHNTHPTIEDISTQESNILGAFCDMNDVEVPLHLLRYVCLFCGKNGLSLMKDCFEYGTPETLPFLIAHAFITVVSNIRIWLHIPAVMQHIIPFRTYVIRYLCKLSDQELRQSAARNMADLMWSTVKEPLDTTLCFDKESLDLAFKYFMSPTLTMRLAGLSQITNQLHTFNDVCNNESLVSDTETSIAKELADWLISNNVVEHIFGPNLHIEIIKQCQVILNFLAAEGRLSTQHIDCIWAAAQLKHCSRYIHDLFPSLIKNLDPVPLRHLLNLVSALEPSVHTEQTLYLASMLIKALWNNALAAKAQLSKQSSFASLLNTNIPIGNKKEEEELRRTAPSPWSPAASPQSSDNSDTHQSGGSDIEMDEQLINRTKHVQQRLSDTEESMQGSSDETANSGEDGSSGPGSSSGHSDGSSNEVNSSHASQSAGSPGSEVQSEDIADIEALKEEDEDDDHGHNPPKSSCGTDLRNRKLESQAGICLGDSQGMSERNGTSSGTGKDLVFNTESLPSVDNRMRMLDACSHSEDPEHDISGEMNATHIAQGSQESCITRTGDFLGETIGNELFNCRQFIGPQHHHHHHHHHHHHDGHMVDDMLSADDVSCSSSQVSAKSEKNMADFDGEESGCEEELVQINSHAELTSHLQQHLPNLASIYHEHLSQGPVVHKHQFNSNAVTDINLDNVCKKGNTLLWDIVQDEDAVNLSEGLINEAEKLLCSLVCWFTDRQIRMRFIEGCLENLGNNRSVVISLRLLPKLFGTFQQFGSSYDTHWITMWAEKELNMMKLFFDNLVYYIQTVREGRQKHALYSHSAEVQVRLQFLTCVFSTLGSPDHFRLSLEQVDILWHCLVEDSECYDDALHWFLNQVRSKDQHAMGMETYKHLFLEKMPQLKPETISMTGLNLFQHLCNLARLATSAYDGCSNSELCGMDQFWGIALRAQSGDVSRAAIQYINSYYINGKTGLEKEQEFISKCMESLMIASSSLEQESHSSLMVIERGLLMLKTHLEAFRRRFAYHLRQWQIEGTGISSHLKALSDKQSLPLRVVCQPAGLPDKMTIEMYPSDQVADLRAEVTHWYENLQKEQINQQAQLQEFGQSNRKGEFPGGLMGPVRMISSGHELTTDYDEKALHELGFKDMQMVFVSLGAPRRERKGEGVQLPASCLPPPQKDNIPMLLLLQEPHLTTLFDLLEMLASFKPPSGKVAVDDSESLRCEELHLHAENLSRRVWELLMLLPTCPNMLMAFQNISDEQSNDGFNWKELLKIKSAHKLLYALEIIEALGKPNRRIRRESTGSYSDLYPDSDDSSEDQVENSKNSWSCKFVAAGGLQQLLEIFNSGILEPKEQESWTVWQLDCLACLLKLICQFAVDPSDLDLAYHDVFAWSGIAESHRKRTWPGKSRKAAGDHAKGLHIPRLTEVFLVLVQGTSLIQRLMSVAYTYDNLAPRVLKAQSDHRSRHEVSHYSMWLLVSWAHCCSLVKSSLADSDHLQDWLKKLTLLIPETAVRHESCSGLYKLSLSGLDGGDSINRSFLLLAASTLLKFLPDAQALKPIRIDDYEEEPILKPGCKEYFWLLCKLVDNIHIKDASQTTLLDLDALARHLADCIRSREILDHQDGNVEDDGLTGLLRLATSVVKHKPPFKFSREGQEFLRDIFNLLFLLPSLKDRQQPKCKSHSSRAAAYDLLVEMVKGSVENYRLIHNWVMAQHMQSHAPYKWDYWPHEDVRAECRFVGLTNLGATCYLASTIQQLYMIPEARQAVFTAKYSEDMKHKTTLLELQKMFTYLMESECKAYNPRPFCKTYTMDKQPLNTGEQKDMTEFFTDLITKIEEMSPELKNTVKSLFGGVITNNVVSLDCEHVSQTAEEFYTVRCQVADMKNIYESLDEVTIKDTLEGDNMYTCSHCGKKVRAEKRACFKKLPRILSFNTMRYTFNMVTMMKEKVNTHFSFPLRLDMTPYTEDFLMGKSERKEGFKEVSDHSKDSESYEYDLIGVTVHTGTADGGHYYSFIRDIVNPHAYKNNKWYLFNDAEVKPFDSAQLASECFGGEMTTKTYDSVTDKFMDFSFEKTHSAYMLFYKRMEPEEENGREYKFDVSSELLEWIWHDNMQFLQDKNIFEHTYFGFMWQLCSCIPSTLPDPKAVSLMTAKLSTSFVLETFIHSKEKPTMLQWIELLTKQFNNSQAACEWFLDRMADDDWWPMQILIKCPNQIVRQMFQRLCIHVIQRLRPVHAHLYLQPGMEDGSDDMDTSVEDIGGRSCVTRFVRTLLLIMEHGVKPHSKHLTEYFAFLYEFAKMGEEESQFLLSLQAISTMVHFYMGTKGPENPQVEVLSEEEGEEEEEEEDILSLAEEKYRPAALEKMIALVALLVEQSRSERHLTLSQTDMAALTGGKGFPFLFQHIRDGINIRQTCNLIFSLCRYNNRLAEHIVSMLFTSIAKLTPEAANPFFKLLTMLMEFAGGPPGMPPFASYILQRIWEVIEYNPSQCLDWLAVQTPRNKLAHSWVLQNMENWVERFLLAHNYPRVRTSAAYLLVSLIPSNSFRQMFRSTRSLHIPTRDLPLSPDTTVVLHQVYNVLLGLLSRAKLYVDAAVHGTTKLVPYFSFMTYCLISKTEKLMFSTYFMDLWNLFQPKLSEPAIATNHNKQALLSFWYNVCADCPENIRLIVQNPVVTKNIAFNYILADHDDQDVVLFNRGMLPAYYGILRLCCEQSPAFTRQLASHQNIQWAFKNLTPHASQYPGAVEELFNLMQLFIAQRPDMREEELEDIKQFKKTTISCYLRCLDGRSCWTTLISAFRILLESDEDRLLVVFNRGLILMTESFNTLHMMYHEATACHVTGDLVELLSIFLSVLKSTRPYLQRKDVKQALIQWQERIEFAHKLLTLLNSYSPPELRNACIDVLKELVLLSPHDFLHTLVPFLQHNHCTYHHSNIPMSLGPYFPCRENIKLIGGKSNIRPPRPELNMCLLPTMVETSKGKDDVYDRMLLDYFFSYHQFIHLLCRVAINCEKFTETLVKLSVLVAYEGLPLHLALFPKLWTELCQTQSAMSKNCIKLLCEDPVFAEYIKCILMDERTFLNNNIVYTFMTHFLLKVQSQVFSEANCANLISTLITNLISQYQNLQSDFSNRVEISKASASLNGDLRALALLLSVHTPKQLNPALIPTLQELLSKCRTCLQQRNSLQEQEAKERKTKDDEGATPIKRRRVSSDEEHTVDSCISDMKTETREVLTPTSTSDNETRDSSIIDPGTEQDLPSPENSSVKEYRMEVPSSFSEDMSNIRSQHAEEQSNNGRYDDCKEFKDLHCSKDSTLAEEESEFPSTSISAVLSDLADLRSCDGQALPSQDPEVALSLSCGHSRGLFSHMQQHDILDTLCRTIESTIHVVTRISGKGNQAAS

O=C(CCl)N1CCN(c2nc3ccccc3o2)CC1
inactive: [1] -0.0431 | [2] -0.047 | [3] -0.41 | [4] -0.00936 | [5] -0.445
